Measured values taken from PubChem BioAssay (EPA / NIEHS).
Activity calls are given as the source filed them. The calls were made as follows: active = hit-call score of the fitted dose curve at least 0.9, where 1 is the maximum; inactive = score below 0.9.

How the values were obtained:
[1] = ATG_GLI_CIS: Attagene CIS-FACTORIAL HepG2 Assay for human Zinc Finger Protein GLI1 (AID 2282945); conditions: HepG2, Attagene cis-factorial reporter mRNA, GLI element; actives raise or lower the signal
In short: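 Transiently transfected HepG2 cells report endogenous transcription factor activity via cis-element-driven reporter units. After 24 h compound exposure, reporter mRNA was measured by RT-PCR with capillary electrophoresis; bidirectional fitting against DMSO baseline.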

[2] = biological target: Bile acid receptor (Homo sapiens) (UniProt Q96RI1); test: ATG_IR1_CIS: Attagene CIS-FACTORIAL HepG2 Assay for human Nuclear Receptor Subfamily 1 Group H Member 4 (NR1H4), IR1 submotif (AID 2282946); conditions: IR1 reporter transcription, actives raise or lower the signal
In short: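 HepG2 cells transiently transfected with multiple cis-promoter-driven reporter units to measure endogenous transcription factor activity; 24 h exposure. Reporter mRNA read by RT-PCR, FAM labelling, HpaI digestion and capillary electrophoresis. Bidirectional fit versus DMSO.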

[3] = ATG_GRE_CIS: Attagene CIS-FACTORIAL HepG2 Assay for human Glucocorticoid Response Elements (GRE) (AID 2282947); conditions: HepG2 GRE cis-reporter, Attagene multiplex mRNA; actives raise or lower the signal
In short: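 Transiently transfected HepG2 cells carrying GRE cis-reporter units (endogenous TF activity) dosed 24 h; reporter mRNA quantified by RT-PCR, 6-FAM labelling, HpaI digestion and capillary electrophoresis. Bidirectional fit versus DMSO baseline.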

[4] = ATG_ISRE_CIS: Attagene CIS-FACTORIAL HepG2 Assay for human Interferon Regulatory Factor 1 (IRF1) binding to an Interferon-Stimulated Response Element (ISRE) (AID 2282948); conditions: HepG2 ISRE cis-reporter (Attagene), mRNA transcription readout; actives raise or lower the signal
In short: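 Transiently transfected HepG2 cells carrying cis-element reporter units, dosed 24 hours. Reporter mRNA quantified by RT-PCR, fluorescent primer extension, HpaI digestion and capillary electrophoresis. Bidirectional fitting relative to DMSO.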

[5] = ATG_M_32_CIS: Attagene CIS-FACTORIAL HepG2 Assay for M32 Transcription Factor (Internal Marker) (AID 2282949); conditions: HepG2 Attagene cis-factorial M32 reporter, mRNA; actives raise or lower the signal;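 also: background control marker of the multiplexed CIS panel rather than a real target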
In short: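 HepG2 cells transiently transfected with multiplexed cis-regulated reporter units, dosed 24 h. Reporter mRNA quantified by RT-PCR, 6-FAM labelling, HpaI digestion and capillary electrophoresis; bidirectional fit vs DMSO.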

[6] = ATG_M_06_CIS: Attagene CIS-FACTORIAL HepG2 Assay for M06 Transcription Factor (Internal Marker) (AID 2282950); conditions: HepG2 Attagene CIS-FACTORIAL M06 internal marker reporter; actives raise or lower the signal
In short: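 HepG2 cells transiently transfected with cis-regulated multiple reporter transcription units were exposed to chemical for 24 h; reporter mRNA was quantified by RT-PCR, 6-FAM primer labelling, HpaI digestion and capillary electrophoresis, fitted bidirectionally against DMSO.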

[7] = biological target: Hypoxia-inducible factor 1-alpha (Homo sapiens) (UniProt Q16665); test: ATG_HIF1a_CIS: Attagene CIS-FACTORIAL HepG2 Assay for human Hypoxia Inducible Factor 1 (HIF1A) (AID 2282951); conditions: HepG2 Attagene cis-factorial HIF1a reporter transcription; actives raise or lower the signal
In short: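 Fluorescence intensity of capillary-separated, 6-FAM-labelled reporter amplicons gives mRNA induction in HepG2 cells carrying transfected cis-promoter reporter units; cells exposed 24 h, responses fitted up or down from DMSO.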

[8] = biological target: Hepatocyte nuclear factor 6 (Homo sapiens) (UniProt Q9UBC0); test: ATG_HNF6_CIS: Attagene CIS-FACTORIAL HepG2 Assay for human Hepatocyte Nuclear Factor 6 (HNF6) (AID 2282952); conditions: HepG2 Attagene cis-factorial HNF6 reporter transcription; actives raise or lower the signal
In short: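 HepG2 cells transiently transfected with cis-element-driven multiplexed reporter units measuring endogenous transcription factor activity. After 24 h exposure, reporter mRNA quantified by RT-PCR, FAM-labelled fragments and capillary electrophoresis; bidirectional fitting versus DMSO.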

[9] = biological target: Heat shock factor protein 1 (Homo sapiens) (UniProt Q00613); test: ATG_HSE_CIS: Attagene CIS-FACTORIAL HepG2 Assay for human Heat Shock Transcription Factor 1 (HSE) (AID 2282953); conditions: HepG2 HSE cis-reporter, Attagene RNA transcription; actives raise or lower the signal
In short: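 HepG2 cells transiently transfected with multiple reporter transcription units under cis-regulatory promoter control, measuring endogenous transcription factor activity. After 24 h chemical exposure, reporter mRNA quantified by RT-PCR, fluorescent labelling, HpaI digestion and capillary electrophoresis; bidirectional fit versus DMSO.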

[10] = ATG_MRE_CIS: Attagene CIS-FACTORIAL HepG2 Assay for human Metal Responsive Element (MRE) (AID 2282954); conditions: HepG2 MRE cis-reporter transcription, Attagene multiplex; actives raise or lower the signal
In short: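 HepG2 cells transiently transfected with cis-element-driven reporter units; mRNA measured 24 h after dosing. Reporter transcripts quantified by RT-PCR, FAM labelling, HpaI digestion and capillary electrophoresis; bidirectional fit versus DMSO.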

Bile acid receptor (Homo sapiens), sequence (Q96RI1 whole entry, looked up): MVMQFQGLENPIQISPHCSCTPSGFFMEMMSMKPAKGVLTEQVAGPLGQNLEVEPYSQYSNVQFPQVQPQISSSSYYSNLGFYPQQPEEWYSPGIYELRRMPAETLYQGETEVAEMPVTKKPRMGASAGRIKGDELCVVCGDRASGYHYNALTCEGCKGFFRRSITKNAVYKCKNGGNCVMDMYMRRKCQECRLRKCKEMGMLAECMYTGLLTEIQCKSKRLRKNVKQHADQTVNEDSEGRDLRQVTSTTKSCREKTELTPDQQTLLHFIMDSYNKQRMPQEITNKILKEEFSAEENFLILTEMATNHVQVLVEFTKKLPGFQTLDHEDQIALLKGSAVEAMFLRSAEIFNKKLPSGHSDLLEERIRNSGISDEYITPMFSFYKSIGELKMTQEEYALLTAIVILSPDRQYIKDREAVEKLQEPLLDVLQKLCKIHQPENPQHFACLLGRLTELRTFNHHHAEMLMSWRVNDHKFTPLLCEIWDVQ
Heat shock factor protein 1 (Homo sapiens), sequence (Q00613 whole entry, looked up): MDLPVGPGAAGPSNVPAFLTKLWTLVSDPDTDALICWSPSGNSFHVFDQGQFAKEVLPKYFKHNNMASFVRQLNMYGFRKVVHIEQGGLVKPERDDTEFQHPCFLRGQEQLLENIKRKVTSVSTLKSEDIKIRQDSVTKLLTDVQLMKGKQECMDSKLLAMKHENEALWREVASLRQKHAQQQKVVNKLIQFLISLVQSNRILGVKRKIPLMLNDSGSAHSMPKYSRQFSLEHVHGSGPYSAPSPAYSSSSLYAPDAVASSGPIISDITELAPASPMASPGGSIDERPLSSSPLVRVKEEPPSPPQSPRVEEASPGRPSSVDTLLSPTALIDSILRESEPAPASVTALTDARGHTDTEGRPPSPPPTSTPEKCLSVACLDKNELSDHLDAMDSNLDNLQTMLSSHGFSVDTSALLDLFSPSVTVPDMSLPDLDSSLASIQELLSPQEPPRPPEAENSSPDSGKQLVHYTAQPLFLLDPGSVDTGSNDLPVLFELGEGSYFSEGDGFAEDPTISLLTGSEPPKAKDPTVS
Hepatocyte nuclear factor 6 (Homo sapiens), sequence (Q9UBC0 whole entry, looked up, the tested form may be a part): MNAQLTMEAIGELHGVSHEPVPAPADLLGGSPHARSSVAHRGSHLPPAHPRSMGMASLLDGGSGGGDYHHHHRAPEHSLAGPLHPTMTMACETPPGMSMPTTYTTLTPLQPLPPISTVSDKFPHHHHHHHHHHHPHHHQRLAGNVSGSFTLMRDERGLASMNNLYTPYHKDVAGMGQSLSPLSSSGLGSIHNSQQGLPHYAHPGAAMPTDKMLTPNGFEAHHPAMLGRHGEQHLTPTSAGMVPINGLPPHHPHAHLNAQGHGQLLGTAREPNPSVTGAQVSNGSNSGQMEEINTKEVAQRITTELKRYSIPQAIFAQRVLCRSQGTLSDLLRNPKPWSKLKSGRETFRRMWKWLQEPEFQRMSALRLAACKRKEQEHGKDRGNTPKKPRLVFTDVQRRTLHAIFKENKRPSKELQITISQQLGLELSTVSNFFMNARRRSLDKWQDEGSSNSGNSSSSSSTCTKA
Hypoxia-inducible factor 1-alpha (Homo sapiens), sequence (Q16665 whole entry, looked up): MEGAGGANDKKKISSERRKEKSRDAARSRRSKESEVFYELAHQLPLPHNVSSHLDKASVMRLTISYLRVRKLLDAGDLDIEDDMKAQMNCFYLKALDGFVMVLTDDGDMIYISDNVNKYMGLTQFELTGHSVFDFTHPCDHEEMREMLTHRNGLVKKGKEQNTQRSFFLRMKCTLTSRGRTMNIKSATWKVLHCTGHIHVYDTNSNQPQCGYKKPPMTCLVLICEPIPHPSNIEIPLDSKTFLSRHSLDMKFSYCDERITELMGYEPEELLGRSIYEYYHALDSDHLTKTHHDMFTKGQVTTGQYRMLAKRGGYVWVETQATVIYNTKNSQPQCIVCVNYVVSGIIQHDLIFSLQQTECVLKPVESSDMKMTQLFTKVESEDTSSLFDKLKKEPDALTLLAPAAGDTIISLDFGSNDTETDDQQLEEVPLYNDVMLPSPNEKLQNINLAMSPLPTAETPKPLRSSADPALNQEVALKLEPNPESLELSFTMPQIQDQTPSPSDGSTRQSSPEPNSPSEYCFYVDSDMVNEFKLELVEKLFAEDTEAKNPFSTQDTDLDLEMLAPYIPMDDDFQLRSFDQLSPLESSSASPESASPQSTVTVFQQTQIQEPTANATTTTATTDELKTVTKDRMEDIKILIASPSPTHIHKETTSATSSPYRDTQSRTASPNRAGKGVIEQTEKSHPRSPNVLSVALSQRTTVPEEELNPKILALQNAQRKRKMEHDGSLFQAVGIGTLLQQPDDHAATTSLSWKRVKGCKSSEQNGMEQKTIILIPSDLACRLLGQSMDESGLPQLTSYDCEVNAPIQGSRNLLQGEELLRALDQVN

Compound | outcome [1] | outcome [2] | outcome [3] | outcome [4] | outcome [5] | outcome [6] | outcome [7] | outcome [8] | AC50 [9] | outcome [9] | outcome [10] | AC50 [1] | AC50 [8] | AC50 [4] | AC50 [10] | AC50 [2] | AC50 [7]
O=C(c1ccccc1)c1ccc(Cl)cc1 | inactive | inactive | inactive | inactive | inactive | inactive | inactive | inactive | 153 µM (active) | – | – | – | – | – | – | – | –
C=CC(=O)OCCC(F)(F)C(F)(F)C(F)(F)C(F)(F)F | inactive | inactive | inactive | inactive | inactive | inactive | inactive | inactive | – | inactive | – | – | – | – | – | – | –
NC(=O)C(F)(F)C(F)(F)C(F)(F)C(F)F | inactive | inactive | inactive | inactive | inactive | inactive | inactive | inactive | – | inactive | inactive | – | – | – | – | – | –
CCc1cc(Cc2cc(CC)c(N)c(CC)c2)cc(CC)c1N | – | inactive | inactive | inactive | inactive | inactive | inactive | – | 60 µM (active) | – | – | 60.5 µM (active) | 56.6 µM (active) | – | – | – | –
CC(C)CC=C(C=O)c1ccccc1 | inactive | inactive | inactive | inactive | inactive | inactive | inactive | inactive | – | inactive | – | – | – | – | – | – | –
C=CC(=O)OCC(F)(F)C(F)(F)C(F)(F)C(F)(F)C(F)(F)C(F)(F)C(F)(F)C(F)F | inactive | inactive | inactive | – | inactive | inactive | inactive | inactive | 218 µM (active) | – | – | – | – | 150 µM (active) | 231 µM (active) | – | –
O=C(O)C(F)(F)OC(F)(F)C(F)(F)OC(F)(F)C(F)(F)OC(F)(F)F | inactive | inactive | inactive | inactive | inactive | inactive | inactive | inactive | 104 µM (active) | – | – | – | – | – | – | – | –
CCOC(OCC)OCC | inactive | inactive | inactive | inactive | inactive | inactive | inactive | inactive | – | inactive | – | – | – | – | – | – | –
CO[Si](CCCOCC1CO1)(OC)OC (stereo not given) | inactive | inactive | inactive | inactive | inactive | inactive | inactive | inactive | – | inactive | – | – | – | – | – | – | –
COCCC(=O)OC | inactive | inactive | inactive | inactive | inactive | inactive | inactive | inactive | – | inactive | – | – | – | – | – | – | –
Cc1cc(C)c(O)c(C(C)(C)C)c1 | inactive | inactive | inactive | inactive | inactive | inactive | inactive | inactive | – | inactive | – | – | – | – | – | – | –
OCCCCl | inactive | inactive | inactive | inactive | inactive | inactive | inactive | inactive | – | inactive | – | – | – | – | – | – | –
O=S(=O)(O)CCC(F)(F)C(F)(F)C(F)(F)C(F)(F)C(F)(F)C(F)(F)C(F)(F)C(F)(F)F | inactive | – | inactive | inactive | inactive | inactive | inactive | inactive | – | inactive | – | – | – | – | – | 39.9 µM (active) | –
Brc1ccccn1 | inactive | inactive | inactive | inactive | inactive | inactive | inactive | inactive | – | inactive | – | – | – | – | – | – | –
CO[Si](C)(CCC(F)(F)C(F)(F)C(F)(F)C(F)(F)C(F)(F)C(F)(F)F)OC | inactive | inactive | inactive | inactive | inactive | inactive | inactive | inactive | – | inactive | – | – | – | – | – | – | –
COc1ccccc1C=O | inactive | inactive | inactive | inactive | inactive | inactive | – | inactive | – | inactive | inactive | – | – | – | – | – | 27.7 µM (active)
NC(=O)C(F)(F)C(F)(F)C(F)(F)F | inactive | inactive | inactive | inactive | inactive | inactive | inactive | inactive | – | inactive | inactive | – | – | – | – | – | –
OCC(F)(F)C(F)(F)C(F)(F)C(F)(F)C(F)(F)C(F)(F)CO | inactive | inactive | inactive | inactive | inactive | inactive | inactive | inactive | – | inactive | – | – | – | – | – | – | –
Cc1ccc2c(c1)OCC(=O)CO2 | inactive | inactive | inactive | inactive | inactive | inactive | inactive | inactive | – | inactive | – | – | – | – | – | – | –
OCCC(O)CO (stereo not given) | inactive | inactive | inactive | inactive | inactive | inactive | inactive | inactive | – | inactive | inactive | – | – | – | – | – | –
CC1CCCCC1 | inactive | inactive | inactive | inactive | inactive | inactive | inactive | inactive | – | inactive | – | – | – | – | – | – | –
O=C(O)C(F)(F)C(F)(F)C(F)(F)C(F)(F)C(F)(F)C(F)(F)C(F)F | inactive | inactive | inactive | inactive | inactive | inactive | inactive | inactive | – | inactive | – | – | – | – | – | – | –
CCOC(=O)CC(=O)C(F)(F)C(F)(F)F | inactive | inactive | inactive | inactive | inactive | inactive | inactive | inactive | – | inactive | inactive | – | – | – | – | – | –
CC(C)=CCCC(C)O (stereo not given) | inactive | inactive | inactive | inactive | inactive | inactive | inactive | inactive | – | inactive | – | – | – | – | – | – | –
OCCCc1cccnc1 | inactive | inactive | inactive | inactive | inactive | inactive | inactive | inactive | – | inactive | – | – | – | – | – | – | –
O=C(O)C(F)(F)C(F)(F)C(F)(F)OC(F)(F)F | inactive | inactive | inactive | inactive | inactive | inactive | inactive | inactive | – | inactive | – | – | – | – | – | – | –
